# The sample as a whole holds a higher share of hits than the screen did.
# RmlCD inh mix = mixture blocks RmlC and RmlD coupled enzyme activity; RmlC/RmlD coupled enzyme inhibition, 384-well mixture HTS; inhibition, % at 5.5 µM; hit rate 0.39% among 110,000; AID 1532; in the data active = inhibition above about 30%, passing the limit was not always enough
# HIV RNase H inh-1 = blocks HIV-1 RNase H cleavage of RNA/DNA duplex | RT-RNase H RNA/DNA duplex cleavage, fluorescence | inhibition, % at 10 µM | hit rate 1.9% among 65,000 | AID 565; in the data active = inhibition above about 50%
# HIV RNase H inh-2 = confirmation of HIV-1 reverse transcriptase RNase H inhibitors | inhibition, % at 10 µM | Recombinant RT RNase H, fluorescent RNA/DNA duplex cleavage | hit rate 39% among 1,000 | shares compounds with HIV RNase H inh-1; in the data active = inhibition above about 48%
# * hit, by the source's call; ? = inconclusive; · = not tested or not shown.
SMILES,RmlCD inh mix,HIV RNase H inh-1,others
C=CCOC(=O)C1=C(C)NC(SCC(=O)Nc2ccc(C)c(Cl)c2)=C(C#N)C1c1ccco1 (configuration not stated),17,94*,HIV RNase H inh-2=85*
CCc1c(C)sc(NC(=O)CC#N)c1C#N,-169,38,
Cc1cc(C(=O)NCCCn2ccnc2)cs1,-11,-5,
COc1cccc(C2N(c3ccc(Cl)cc3)C(=O)C3CCCN32)c1 (configuration not stated),-13,-9,
Oc1c(Cl)cc(Cl)c2c1NCCC2,·,80*,HIV RNase H inh-2=37
CCCCCCn1c(SCC(=O)OC)nc2c1c(=O)[nH]c(=O)n2C,7,93*,HIV RNase H inh-2=66*
CC(C)CC(=O)Nc1ccccc1N1CCN(C(=O)c2ccccc2)CC1,·,1,
O=C(COc1ccccc1)Nc1nc(-c2ccc(S(=O)(=O)N3CCOCC3)cc2)cs1,-1,66*,HIV RNase H inh-2=20
Nc1nc(CSCCO)nc(Nc2ccc(F)cc2)n1,-10,·,
CCCCCn1c(SCCCC)nc2c1c(=O)[nH]c(=O)n2C,?,71*,HIV RNase H inh-2=61*
CCOC(=O)N1CCN(C(=O)c2cnsn2)CC1,2,-6,
CSc1nnc(-c2ccco2)c(-c2ccco2)n1,8,77*,HIV RNase H inh-2=43
CCCNCC(O)COc1ccccc1C(=O)CCc1ccccc1 (configuration not stated),-14,1,
O=C(CSc1ncnc2sc3c(c12)CCCCC3)NCc1ccco1,11,-12,
CCOC(=O)N1CC=C2C(C#N)=C(N)C(C#N)(C#N)[C@H](c3ccc(OCC)c(OCC)c3)[C@H]2C1,2,4,
N#CC1=C(N)SC(N)=C(C#N)C1c1cccc(Oc2ccccc2)c1,9,70*,HIV RNase H inh-2=39
O=C(NCC(=O)N(c1ccc(F)cc1)C(C(=O)NCC1CCCO1)c1ccccc1)c1ccco1 (configuration not stated),5,57*,HIV RNase H inh-2=40
CC1=C(C(=O)Nc2ccc(Cl)cc2)C(c2cccs2)n2nnnc2N1 (configuration not stated),4,73*,HIV RNase H inh-2=5
COC1(OC)N=C(N)C2(C#N)C(c3cccc(Oc4ccccc4)c3)C12C#N (configuration not stated),11,-12,
COc1ccc(C2c3c(oc4ccc(Cl)cc4c3=O)C(=O)N2Cc2ccco2)cc1OC (configuration not stated),·,94*,HIV RNase H inh-2=60*
Cc1ccccc1NC(=O)CSc1nnc(-c2ccco2)c(-c2ccco2)n1,-37,·,
O=C(NCCN1CCOCC1)c1ccc2c(c1)N(Cc1ccccc1)CCS2,18,-1,
CCCCc1c(C)c(C#N)c2nc3ccccc3n2c1Nc1c(C)n(C)n(-c2ccccc2)c1=O,-13,·,
CCNc1nc2c(c(=O)n(C)c(=O)n2C)n1Cc1ccc(Cl)cc1,·,-1,
O=C(NCc1ccco1)c1cccnc1-c1nc2ccccc2s1,·,85*,HIV RNase H inh-2=63*
SMILES,RmlCD inh mix,HIV RNase H inh-1,others
Cn1c(-c2ccc3c(c2)OCO3)cnc1NCc1ccccc1,2,-5,
Cc1csc(NC(=O)c2c(O)c3c(n(CC(C)C)c2=O)CCCC3)n1,-14,64*,HIV RNase H inh-2=?
CC(=O)c1c(C)[nH]c(C(=O)CSc2nc3ccccc3c(=O)n2CCCN2CCOCC2)c1C,4,-22,
O=C(Nc1ccccc1)C1CCCN(S(=O)(=O)c2ccc(-n3cnnn3)cc2)C1 (configuration not stated),-3,·,
COCC(=O)Nc1ccc(S(=O)(=O)NCCc2ccccc2)cc1,6,-8,
O=C(CSCC(=O)NCc1ccco1)NCc1ccco1,-9,-11,
CN(C(=O)CSc1nc2ccccc2n1CCc1ccccc1)C1CCS(=O)(=O)C1 (configuration not stated),10,86*,HIV RNase H inh-2=-1
Cc1cccc(-c2nnc3n2N=C(c2ccc(Br)cc2)CS3)c1,7,40,
Cc1ccc(-n2ncc(C(=O)O)c2C2CCN(C(=O)OC(C)(C)C)CC2)cc1,6,-16,
COCCNC(=O)CSc1nc2cc(OC)c(OC)cc2c(=O)n1Cc1ccco1,6,-19,
Cc1ccc(C(=O)N/C(=C\c2ccc([N+](=O)[O-])cc2)C(=O)NCCc2ccccc2)cc1,0,·,
O=C(CCn1nc(-c2ccc(Cl)cc2)c2ccccc2c1=O)NCCN1CCOCC1,-18,·,
Cc1ccc(C(=O)C(C)OC(=O)c2n[nH]c(=O)c3ccccc23)cc1 (configuration not stated),-8,·,
O=C1NCCCc2c1oc1ccc(O)cc21,-7,1,
COc1cc2[nH]c(=O)n(CCC(=O)N3CCN(c4cccc(C)c4C)CC3)c(=O)c2cc1OC,9,61*,HIV RNase H inh-2=46
CC(C)CCNC(=O)c1cc(-c2ccco2)nc2ccccc12,69,·,
O=c1cc(O)c2ccc(O)cc2o1,104,·,
O=C1c2ccccc2C(=O)N1SC1CCCCC1,-6,80*,HIV RNase H inh-2=5
CCCCCCn1c(SCCC)nc2c1c(=O)[nH]c(=O)n2C,5,-2,
C=CCNC(=O)c1ccccc1NC(=O)c1cccc2ccccc12,-11,·,
Nc1ccc2nc(-c3ccccc3)[nH]c2c1,100,·,
CCCC(C(=O)NC1CCCCC1)N(CC1CCCO1)C(=O)CNS(=O)(=O)c1ccc(F)cc1 (configuration not stated),-6,58*,HIV RNase H inh-2=12
CNC(=O)N(c1ccccc1)c1ccccc1,-16,-13,
C=CCn1c(COc2ccccc2)nnc1SCC(=O)C(C)(C)C,-11,4,
Cc1ccc(C)n1-c1cccc(C(=O)O)c1,-3,71*,HIV RNase H inh-2=?
SMILES,RmlCD inh mix,HIV RNase H inh-1,others
O=S1(=O)N=C(Oc2cccc3ccccc23)c2ccccc21,-9,·,
Cc1ccc(NC(=O)c2ccc(Cn3cc(Br)cn3)o2)cc1,4,·,
COC(=O)c1sc(NC(=O)CSc2nnnn2-c2ccc(C)cc2C)nc1C,7,64*,HIV RNase H inh-2=9
Cn1c(NC(=O)c2cc(Cl)ccc2Cl)cc(=O)n(C)c1=O,-4,3,
O=C(c1ccccc1F)N1CCN(S(=O)(=O)c2ccc(S(=O)(=O)N3CCCCC3)cc2)CC1,8,77*,HIV RNase H inh-2=78*
COc1ccc(CCCc2nnc(SCC(=O)Nc3nc(C)cs3)n2C)cc1,-9,-19,
O=C(COC(=O)c1n[nH]c2ccccc12)NC(=O)NC1CCCC1,9,·,
NC(=O)c1oc2ccccc2c1NC(=O)c1nc2ccccc2s1,-5,5,
Cc1nnc(Sc2nc3c(c(=O)[nH]c(=O)n3C)n2CCc2ccccc2)s1,-2,-10,
CC(C)Cc1cc(C(=O)Nc2sc3c(c2C#N)CCCC3)no1,10,65*,HIV RNase H inh-2=68*
CCOC(=O)C1=C(C)NC(=O)NC1c1ccc(Cl)cc1Cl (configuration not stated),-12,-19,
CCCCn1c(SCC(N)=O)nc2ccc(N3CCOCC3)cc2c1=O,7,·,
CCn1cc(C(=O)NC2CCCCC2C)c(=O)c2ccc(C)nc21 (configuration not stated),-9,-12,
COc1cccc(NC(=O)Cc2cccs2)c1,4,0,
Cc1ccc(C2C(C#N)=C(N)SC(N)=C2C#N)o1,8,80*,HIV RNase H inh-2=?
Cc1noc(NS(=O)(=O)c2ccc(NC(=O)CSc3nc4c(cc3C#N)CCC4)cc2)c1C,-10,78*,HIV RNase H inh-2=?
c1ccc(-n2cnnc2SCc2nc3ccccc3s2)cc1,-5,-23,
O=C(Nc1nnc(C2CC2)o1)c1ccc(S(=O)(=O)N2CCCc3ccccc32)cc1,·,2,

# Bioassay records (PubChem)
